Results filed as inconclusive are left out. Calls of active or inactive are those of the source. Calls follow the shape of the dose curve; as a rule, active = well fitted inhibition curve with a large enough effect; inconclusive = small, poorly fitted or top-dose-only effect; inactive = flat fitted curve, though single readings scatter.
Assay: qHTS for Inhibitors of Plasmodium falciparum (HB3) proliferation (AID 504318); also: nearly all actives have a fitted effect of over 60% in size
Settings: P. falciparum HB3 in erythrocytes, SYBR Green DNA, 72 h; series mostly up to 7.21 µM
Source text: Plasmodium falciparum is a virulent malarial parasite that kills 1-2 million people worldwide each year. Malaria not only inflicts tremendous suffering and morbidity on the human population, but has dramatically influenced the course of civilization with profound sociological and economic implications (Shah, S. 2010). Transmitted by mosquitoes, the sporozoite form of the parasite enters the blood stream to infect hepatocytes, where they become merozoites that infect red blood cells (erythrocytes). Within erythrocytes, merozoites begin a […] cycle of growth and division, after which the parasite is released to infect new red blood cells. Gametocytes, which form within erythrocytes as well, circulate in the bloodstream and are ingested by the mosquito, thereby completing the life cycle (see CDC website). To profile malarial lines for differential chemical responses and to identify inhibitors of malarial growth, an assay that measures P. falciparum growth and replication within erythrocytes was employed. This assay uses a DNA binding fluorescent dye (SYBR Green) to detect parasite DNA following cell lysis. Because mature erythrocytes lack DNA, only Plasmodium-derived DNA is detected. The P. falciparum line cp250, derived from a malarial isolate from Cambodia, (Mu, J., et al. 2010) was added to the panel of lines, Dd2, HB3, 7G8 and GB4 in this study. Laboratory of Assay Development and Screening Technology [ADST] and NIH Chemical Genomics Center [NCGC] Boston University, Chemistry Department, Center for Chemical Methodology and Library Development [CMLD-BU] NIH National Institute of Allergy and Infectious Diseases [NIAID]
ADST Assay Protocol Summary: The 1536-well SYBR Green viability assay was based on the method of Bennett et al (2004) and described previously in 1536-well format (Yuan J., et al. 2009). For screening 3 ul culture medium was dispensed into 1536 well black clear bottom plates (Aurora Biotechnologies) using a Multidrop Combi (Thermo Fisher Scientific Inc.), 23 nL compounds in DMSO were added by a pin transfer (Cleveland, P.H. and Koutz, P.J, 2005) using a pin tool-based delivery system (Kalypsys), and 5 ul of erythrocytes infected with P. falciparum one of five lines (cp250, Dd2, HB3, 7G8 or GB4, 0.3% parasitemia, 2.5% hematocrit final concentration) were added. The plates were incubated at 37C in a humidified incubator in 5% CO2 for 72 h, and 2 ul lysis buffer (20 mM Tris HCl, 10 mM EDTA, 0.16% saponin, 1.6% triton X, 10X SYBR Green I (supplied as 10,000X final concentration by Invitrogen) was added to each well. The plates were mixed for 25 sec with gentle shaking and incubated overnight at room temperature in the dark. The following morning, fluorescence intensity at 485(14) nm excitation and 535(25) nm emission wavelengths was measured on an EnVision (Perkin Elmer) plate reader. Plate reads were normalized relative to the control inhibitor (0.29 uM artemisinin) and vehicle (DMSO) wells present on each plate and then corrected by an algorithm using vehicle-only control plates at the beginning and end of the compound plate stack. References Shah, S. (2010). The Fever: how malaria has ruled humankind for 500,000 years. New York, Sarah Crichton Books. CDC web site, http://www.cdc.gov/malaria/about/biology/index.html Mu, J., Myers, R.A., Jiang, H., Liu, S., Ricklefs, S., Waisberg, M., Chotivanich, K., Wilairatana, P., Krudsood, S., White, N.J., et Plasmodium falciparum genome-wide scans for positive selection, recombination hot spots and resistance to antimalarial drugs Nature Genetics 2010, 42, pp 268-271 Bennett TN, Paguio, M., Gligorijevic, B., Seudieu, C., Kosar, A. D., Davidson, E., and Roepe, P. D. Novel, rapid, and inexpensive cell-based quantification of antimalarial drug efficacy Antimicrobial Agents Chemother. 2004, 48(5): pp 1807-10 Yuan J, Johnson RL, Huang RL, Wichterman J, Jiang HY, Hayton K, Fidock DA, Wellems TE, Inglese J, Austin CP, Su XZ. […]

Potency, inactive:
CCN1C(=O)N[C@@H](CCc2ccccc2)C(C(=O)OC)=C1C
C=CCOC(=O)N[C@H](C(C(=O)OC)=C(C)NCc1ccccc1)c1cccc(F)c1
CCCCc1nc2c(c3c1C[C@H](C)OC3)CN(S(=O)(=O)c1ccc(C#N)cc1)CC2
C=CCN1c2ccccc2[C@]23C[C@@H](C(=O)OC)N(C(=O)c4ccco4)C2=NC(C(=O)OC)=C(C(=O)OC)[C@H]13
COCCN1C(=O)N[C@@H](c2cccs2)C(C(C)=O)=C1C
COC(=O)[C@@H]1[C@H](CCc2ccccc2)NC(=O)N(Cc2ccccc2)[C@@H]1C
CC(=O)[C@@H]1[C@@H](C)N(Cc2ccccc2)C(=O)N[C@H]1c1cccc(C(F)(F)F)c1
COC(=O)CCCC1=CC2=C(c3ccccc3)C(=O)C(C)(OC(=O)C3CCCC3)C(=O)C2=CN1CC1CC1 (stereo not given)
CC(C)CON=C1C[C@@H](O)[C@@H](O)[C@@H]2[C@H]3C(=O)N(c4cccc(Oc5ccccc5)c4)C(=O)[C@@H]3CC[C@H]12
COc1ccc(N2C=C3C(=O)C(C)(OC(=O)CCc4ccccc4)C(=O)C=C3C=C2c2ccc(C#N)cc2)cc1 (stereo not given)
COC(=O)N[C@H](C(C(=O)OC)=C(C)NCc1ccccc1)c1cccc(F)c1
C=CC[C@]1(C(=O)OC)C=C[C@H](C)[C@@H](c2ccccc2)N1C(=O)C(F)(F)F
COC/C=C/C1=CC2=CC(=O)C(C)(OC(=O)c3cnc4ccccc4n3)C(=O)C2=CN1CC1CC1 (stereo not given)
C=CC1=C2C=C(C3CC3)N(CCCN(CC)CC)C=C2C(=O)C(C)(OC(=O)c2ccco2)C1=O (stereo not given)
COc1ccc(NC(=O)N2CCc3nc(COc4ccccc4)c4c(c3C2)CO[C@@H](C)C4)cc1
CC(=O)C1=C(C)N(Cc2ccccc2)C(=O)N[C@H]1c1cccc(F)c1
CCOC(=O)CN1C(=O)N[C@@H](c2cccs2)C(C(C)=O)=C1C
CCN1C(=O)NC(c2ccco2)C(C(=O)OC)=C1C (stereo not given)
CCCCC1=CC2=C(c3ccco3)C(=O)C(C)(OC(=O)c3ccc(OC)cc3)C(=O)C2=CN1C1CC1 (stereo not given)
COC(=O)C1=C(C)N(Cc2ccccc2)C(=O)NC1c1ccco1 (stereo not given)
COC(=O)CCC(=O)OC1(C)C(=O)C2=CN(CCN3CCOCC3)C(c3ccc(OC)cc3)=CC2=C(Br)C1=O (stereo not given)
COC(=O)C1=C(C(=O)OC)[C@@H]2N(C)c3ccccc3[C@@]23C[C@@H](CO)N=C3N1
CC1(OC(=O)CCc2ccccc2)C(=O)C=C2C=C3CCCN3C=C2C1=O (stereo not given)
CCN1C(=O)N[C@@H](CCc2ccccc2)[C@H](C(=O)OC)[C@H]1C
COC(=O)CCC(=O)OC1(C)C(=O)C=C2C=C(C3CC3)N(C3CCCC3)C=C2C1=O (stereo not given)
COC/C=C/C1=CC2=CC(=O)C(C)(OC(=O)c3cnc4ccccc4n3)C(=O)C2=CN1CC(C)C (stereo not given)
COC(=O)CCCC1=CC2=CC(=O)C(C)(OC(=O)c3cccs3)C(=O)C2=CN1C(CO)CO (stereo not given)
COC(=O)C1=C(C(=O)OC)[C@@H]2N(Cc3ccccc3)c3ccccc3[C@@]23C[C@@H](C(=O)OC)N(C(=O)NCCBr)C3=N1
C[C@H]1Cc2c(COc3ccccc3)nc3c(c2CO1)CN(C(=O)Nc1cccc(C#N)c1)CC3
CCOC(=O)CN1C(=O)NC(c2cccc(C(F)(F)F)c2)C(C(C)=O)=C1C (stereo not given)
CCCCc1nc2c(c3c1C[C@H](C)OC3)CN(C(=O)COC)CC2
CCOC(=O)CN1C(=O)N[C@@H](c2ccccc2)[C@H](C(=O)OC)[C@H]1C
COC(=O)C1=C(C)N(Cc2ccccc2)C(=O)N[C@H]1c1cccs1
COC(=O)CCC(=O)OC1(C)C(=O)C=C2C=C(C3CC3)N(Cc3ccccc3)C=C2C1=O (stereo not given)
COc1ccc(-c2nc3c(c4c2C[C@H](c2ccccc2)OC4)CN(C(=O)NCCc2c[nH]c4ccccc24)CC3)c(C)c1
COC(=O)N[C@@H](c1cccc(C)c1)[C@]1(C(C)=O)CCCC1=O
CCCCC1=CC2=CC(=O)C(C)(OC(=O)CC)C(=O)C2=CN1c1cccc(C#N)c1 (stereo not given)
COC/C=C/C1=CC2=CC(=O)C(C)(OC(=O)c3cnc4ccccc4n3)C(=O)C2=CN1Cc1ccccc1 (stereo not given)
Fc1ccccc1-c1nc(-c2ccccc2)oc1NC1CCCCC1
COCC(=O)N1CCc2nc(-c3ccc(OC)cc3C)c3c(c2C1)CO[C@@H](c1ccccc1)C3

Reference: PubChem BioAssay (NCATS)
